Reference: PubChem BioAssay
For part of these data: Results with a measured potency or affinity are listed apart. Active and inactive are the calls of the source.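 How the source made its calls, unless noted: active means primary screen active and over 50% activation in each of two duplicate runs; inactive means the rest.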

Assays:
[1] = tested on: TRPC4 beta (transient receptor potential cation channel C4), mouse; test: TRPC4 cation channel opening, retest – cell-based, Fluo4 calcium, HEK293 TRPC4beta/mu-opioid, duplicates, 10 µM, confirmation (AID 2426;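 active means fluorescence ratio normalized to control raised more than 50% in primary screen plus both repeat runs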); conditions: Fluo4 calcium fluorescence, at 10 µM; hits give high values
[2] = tested on: transient receptor potential cation channel C4 beta (TRPC4), mouse; test: TRPC4 cation channel opening, second retest – cell-based, second round, Fluo4, HEK293 TRPC4beta/mu-opioid, 1 µM, confirmation (AID 2461); conditions: Fluo4 calcium fluorescence, at 1 µM; hits give high values
[3] = tested on: TRPC4 (transient receptor potential cation channel C4 beta), mouse; test: potentiation of DAMGO EC20 TRPC4 response – cell-based, second round, Fluo-4, HEK293 TRPC4beta/mu-opioid, 1 µM, confirmation (AID 2554;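 active means primary screen hit whose fluorescence ratio, in both repeats, exceeds the weak agonist control mean by 3 SD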); conditions: DAMGO EC20, Fluo-4 calcium flux, at 1 µM; hits give high values
[4] = tested on: TRPC4 beta (transient receptor potential cation channel C4), mouse; test: potentiation of DAMGO EC20 TRPC4 response – cell-based, Fluo-4, HEK293 TRPC4beta/mu-opioid, confirmation (AID 2555;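 active means primary screen hit whose calcium fluorescence ratio, in both repeats, exceeds the weak agonist control mean by 3 SD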); conditions: DAMGO EC20, Fluo-4 calcium flux, at 10 µM; hits give high values
[5] = molecular target: Short transient receptor potential channel 4 (Mus musculus) (UniProt Q9QUQ5); test: blockers of DAMGO-evoked TRPC4 calcium flux – cell-based, Fluo4, HEK293 TRPC4beta/mu-opioid, confirmation (AID 2636;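 active means calcium signal cut by more than 3 SD below the full-agonist control yet still positive, in both repeats and the earlier primary screen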); conditions: at 10 µM; hits give high values
[6] = molecular target: Short transient receptor potential channel 4 (Mus musculus) (UniProt Q9QUQ5); test: blockers of DAMGO-evoked TRPC4 calcium flux – cell-based, second round, Fluo4, HEK293 TRPC4beta/mu-opioid, 1 µM, confirmation (AID 2637;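 active means calcium signal ratio cut to more than 3 SD under the fully stimulated control mean yet still positive, in both repeats and the primary screen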); conditions: at 1 µM; hits give high values
[7] = molecular target: Short transient receptor potential channel 4 (Mus musculus) (UniProt Q9QUQ5); test: calcium entry via TRPC4 opening agents – cell-based, HEK293 TRPC4/mu-opioid, Fluo-4 calcium, dose response (AID 434937;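 active means primary screen activator hit with a dose response curve and TRPC4 channel activation at any tested dose; inactive means no activation, no dose response, or not a primary hit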)
[8] = molecular target: Short transient receptor potential channel 4 (Mus musculus) (UniProt Q9QUQ5); test: potentiation of DAMGO-evoked TRPC4 calcium signal – cell-based, HEK293 TRPC4/mu-opioid, Fluo-4 calcium, EC20 DAMGO, dose response (AID 434941;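 active means earlier screen potentiator hit that boosts the TRPC4 ion channel at some dose, with a dose response; inactive means no potentiation, no dose response, or not a prior hit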;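 further: calcium entry triggered by an EC20 dose of DAMGO at the co-expressed mu-opioid receptor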)
[9] = molecular target: Short transient receptor potential channel 4 (Mus musculus) (UniProt Q9QUQ5); test: block of DAMGO-driven TRPC4 calcium entry – cell-based, HEK293 TRPC4/mu-opioid, Fluo-4 calcium, dose response (AID 434942;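 active means primary screen inhibitor hit that blocks the TRPC4 channel at some tested dose, yielding a dose curve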)
[10] = molecular target: Short transient receptor potential channel 6 (Mus musculus) (UniProt Q61143); test: TRPC6 blockade by TRPC4 inhibitor hits – cell-based, HEK293, membrane potential dye, duplicate, selectivity assay for TRPC4 inhibitor project, confirmation (AID 434948;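 active means active in primary screen and both duplicates, each dropping signal beyond three positive-control SD with fluorescence still positive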); conditions: HEK293 TRPC6, membrane potential dye fluorescence, at 10 µM, stimulated with maximal-effect acetylcholine; hits give high values
[11] = molecular target: Short transient receptor potential channel 6 (Mus musculus) (UniProt Q61143); test: TRPC6 opening by TRPC4 activator hits – cell-based, HEK293, membrane potential dye, duplicate, selectivity assay for TRPC4 activator project, confirmation (AID 434950;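 active means membrane potential signal rise above negative control mean plus 3 SD in both duplicates, also active in the earlier TRPC4 screen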;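 on activation: 0% = buffer only wells and 100% = acetylcholine maximal-effect wells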); conditions: HEK293 TRPC6, membrane potential fluorescence, at 10 µM; activation: hits give high values; outcome: activation
[12] = molecular target: Short transient receptor potential channel 6 (Mus musculus) (UniProt Q61143); test: positive modulators of mouse TRPC6 channel – HEK293 cells, membrane potential dye, duplicate, selectivity assay for TRPC4 potentiator project, confirmation (AID 434952;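 active means compound raising the membrane signal above positive-control mean plus 3 SD in both repeats, and a primary screen hit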); conditions: HEK293 TRPC6, membrane potential dye fluorescence, at 10 µM, maximal acetylcholine added after compound; hits give high values
[13] = molecular target: Short transient receptor potential channel 4 (Mus musculus) (UniProt Q9QUQ5); test: calcium flux activators in TRPC4/5HT1a cells, counter-screen for TRPC4 activator project, cell-based, second counter screen, HEK293 TRPC4/5HT1a, Fluo-4 (AID 434977;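 active means calcium signal rise above buffer-control mean plus 5 SD in both duplicates, and also a hit in the primary screen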); conditions: Fluo-4 calcium flux, at 10 µM; hits give high values
[14] = serotonin-gated TRPC4 signal block – cell-based, second counter screen, HEK293 TRPC4/5HT1a, Fluo-4, counter-screen for TRPC4 inhibitor project, confirmation (AID 434978;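 active means primary screen active whose calcium signal fell more than 3 SD beyond the full-serotonin control mean in both duplicate plates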;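 further: serotonin given first at submaximal then at maximal dose after compound preincubation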); conditions: Fluo-4 calcium flux, at 10 µM, serotonin added to trigger calcium flux; hits give high values
[15] = tested on: TRPC4 (mouse), co-expressed with 5HT1a in HEK293; test: enhancement of serotonin-evoked TRPC4 response – cell-based, second counter screen, HEK293 TRPC4/5HT1a, Fluo-4, counter-screen for TRPC4 potentiator project, confirmation (AID 434979;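 active means signal rise over 3 SD above mean of control wells given weak agonist, in both repeats and first screen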); conditions: Fluo-4 calcium flux, at 10 µM, serotonin added at its EC20 dose; hits give high values
[16] = nonspecific calcium rise without TRPC4 – cell-based, HEK293 mu-opioid receptor line, counter-screen for TRPC4 activator project, confirmation (AID 449723;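 active means hit in primary screen, with calcium signal over 5 SD above buffer well mean in both duplicates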;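 further: counter screen cells carry the mu-opioid receptor alone and lack TRPC4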); conditions: HEK293 mu-opioid cells, Fluo-4 calcium fluorescence, at 10 µM; hits give high values
[17] = nonspecific potentiation of DAMGO calcium response – cell-based, HEK293 mu-opioid receptor line, counter-screen for TRPC4 allosteric potentiator project, confirmation (AID 449724;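 active means calcium signal rise more than 3 SD above the low-dose agonist control mean, in both duplicate plates and the primary screen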); conditions: HEK293 mu-opioid receptor cells, Fluo-4 calcium flux, at 10 µM, compound added before EC20 DAMGO stimulus; hits give high values

Chain of Short transient receptor potential channel 4 (Mus musculus) (Q9QUQ5 whole entry, looked up): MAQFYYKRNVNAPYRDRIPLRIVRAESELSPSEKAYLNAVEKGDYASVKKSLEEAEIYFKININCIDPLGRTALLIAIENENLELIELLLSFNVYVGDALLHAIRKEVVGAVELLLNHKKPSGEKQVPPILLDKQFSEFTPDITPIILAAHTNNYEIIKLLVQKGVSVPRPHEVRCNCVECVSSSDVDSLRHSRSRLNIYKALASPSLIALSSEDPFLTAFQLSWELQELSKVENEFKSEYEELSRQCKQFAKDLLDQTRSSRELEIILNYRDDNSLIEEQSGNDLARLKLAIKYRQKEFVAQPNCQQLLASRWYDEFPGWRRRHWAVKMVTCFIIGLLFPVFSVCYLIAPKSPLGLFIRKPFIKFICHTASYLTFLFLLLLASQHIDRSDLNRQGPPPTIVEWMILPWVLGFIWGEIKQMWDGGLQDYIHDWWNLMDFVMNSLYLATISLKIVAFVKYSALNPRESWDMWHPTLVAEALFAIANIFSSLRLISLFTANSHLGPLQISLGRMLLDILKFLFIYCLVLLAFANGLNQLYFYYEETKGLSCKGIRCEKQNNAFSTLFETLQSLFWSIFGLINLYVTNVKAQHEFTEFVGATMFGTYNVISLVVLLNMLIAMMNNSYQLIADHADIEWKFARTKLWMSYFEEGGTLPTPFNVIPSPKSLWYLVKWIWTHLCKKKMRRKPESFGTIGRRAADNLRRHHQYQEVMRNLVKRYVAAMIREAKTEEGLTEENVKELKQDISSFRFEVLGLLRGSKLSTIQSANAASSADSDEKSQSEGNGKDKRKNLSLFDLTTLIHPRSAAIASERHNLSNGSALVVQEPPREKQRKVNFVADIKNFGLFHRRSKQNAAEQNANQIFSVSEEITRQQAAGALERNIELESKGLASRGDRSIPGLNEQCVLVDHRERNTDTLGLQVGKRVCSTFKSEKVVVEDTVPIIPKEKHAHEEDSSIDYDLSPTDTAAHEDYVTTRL
Chain of Short transient receptor potential channel 6 (Mus musculus) (Q61143 whole entry, looked up): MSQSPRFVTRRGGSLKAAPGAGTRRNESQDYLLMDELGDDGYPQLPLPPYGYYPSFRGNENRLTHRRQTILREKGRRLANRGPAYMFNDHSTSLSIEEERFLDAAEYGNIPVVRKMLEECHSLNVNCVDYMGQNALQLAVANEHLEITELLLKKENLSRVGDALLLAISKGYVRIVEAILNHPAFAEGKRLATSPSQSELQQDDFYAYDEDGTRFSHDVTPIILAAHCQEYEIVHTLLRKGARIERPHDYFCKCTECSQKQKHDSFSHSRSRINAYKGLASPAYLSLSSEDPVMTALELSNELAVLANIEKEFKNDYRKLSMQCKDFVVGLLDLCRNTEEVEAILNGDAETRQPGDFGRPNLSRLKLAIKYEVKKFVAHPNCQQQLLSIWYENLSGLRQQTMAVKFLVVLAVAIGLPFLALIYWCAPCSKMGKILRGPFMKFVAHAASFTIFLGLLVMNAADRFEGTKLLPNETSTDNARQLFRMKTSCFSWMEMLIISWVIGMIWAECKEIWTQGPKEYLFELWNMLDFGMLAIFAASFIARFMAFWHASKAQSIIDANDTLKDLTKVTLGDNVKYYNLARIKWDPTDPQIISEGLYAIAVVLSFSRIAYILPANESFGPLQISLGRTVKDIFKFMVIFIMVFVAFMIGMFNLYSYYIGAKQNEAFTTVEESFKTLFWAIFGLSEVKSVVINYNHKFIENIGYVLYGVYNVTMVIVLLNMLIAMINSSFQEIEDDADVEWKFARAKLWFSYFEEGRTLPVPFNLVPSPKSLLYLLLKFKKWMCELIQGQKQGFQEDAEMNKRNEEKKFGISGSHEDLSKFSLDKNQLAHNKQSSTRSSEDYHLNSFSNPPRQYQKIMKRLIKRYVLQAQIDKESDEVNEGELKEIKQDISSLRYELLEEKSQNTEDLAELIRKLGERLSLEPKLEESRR

Cc1cc(N2CCOCC2)nc(NCc2ccccc2)n1
outcome [1]: inactive | outcome [2]: inactive | outcome [3]: inactive | outcome [4]: inactive | outcome [5]: inactive | outcome [6]: inactive | outcome [7]: inactive | outcome [8]: inactive | outcome [9]: inactive | outcome [10]: inactive | outcome [11]: inactive | outcome [12]: inactive | outcome [13]: inactive | outcome [14]: inactive | outcome [15]: inactive | outcome [16]: inactive | outcome [17]: inactive

CC(=O)c1cccc(Nc2cc(C)nc3c(C)cc(C)cc23)c1
outcome [1]: inactive | outcome [2]: inactive | outcome [3]: inactive | outcome [4]: inactive | outcome [5]: inactive | outcome [6]: inactive | outcome [7]: inactive | outcome [8]: inactive | outcome [9]: inactive | inhibition [10]: 25.5% (active) | outcome [11]: inactive | outcome [12]: inactive | outcome [13]: inactive | outcome [14]: inactive | outcome [15]: inactive | outcome [16]: inactive | outcome [17]: inactive

Cc1ccc(S(=O)(=O)NC(C(=O)Oc2cc3oc(=O)cc(C)c3cc2Cl)C(C)C)cc1 (stereo not given)
outcome [1]: inactive | outcome [2]: inactive | outcome [3]: inactive | outcome [4]: inactive | outcome [5]: inactive | outcome [6]: inactive | outcome [7]: inactive | outcome [8]: inactive | outcome [9]: inactive | outcome [10]: inactive | outcome [11]: inactive | outcome [12]: inactive | outcome [13]: inactive | outcome [14]: inactive | outcome [15]: inactive | outcome [16]: inactive | outcome [17]: inactive

NN=C1c2cc([N+](=O)[O-])ccc2-c2ccc([N+](=O)[O-])cc21
outcome [1]: inactive | outcome [2]: inactive | outcome [3]: inactive | outcome [4]: inactive | outcome [5]: inactive | outcome [6]: inactive | outcome [7]: inactive | outcome [8]: inactive | outcome [9]: inactive | outcome [10]: inactive | outcome [11]: inactive | outcome [12]: inactive | outcome [13]: inactive | outcome [14]: inactive | outcome [15]: inactive | outcome [16]: inactive | outcome [17]: inactive

CCCCN(C)CCNC(=O)c1c[nH]c2ccc(S(=O)(=O)N(CC)CC)cc2c1=O
outcome [1]: inactive | outcome [2]: inactive | outcome [3]: inactive | potentiation [4]: 46% (active) | outcome [5]: inactive | outcome [6]: inactive | outcome [7]: inactive | outcome [8]: inactive | outcome [9]: inactive | outcome [10]: inactive | outcome [11]: inactive | outcome [12]: inactive | outcome [13]: inactive | outcome [14]: inactive | potentiation [15]: 26.4% (active) | outcome [16]: inactive | outcome [17]: inactive

CN(C)c1ccc(C(=S)N2CCN(c3ccc([N+](=O)[O-])cc3)CC2)cc1
outcome [1]: inactive | outcome [2]: inactive | outcome [3]: inactive | outcome [4]: inactive | outcome [5]: inactive | outcome [6]: inactive | outcome [7]: inactive | outcome [8]: inactive | outcome [9]: inactive | outcome [10]: inactive | outcome [11]: inactive | outcome [12]: inactive | outcome [13]: inactive | outcome [14]: inactive | potentiation [15]: 8.7% (active) | outcome [16]: inactive | outcome [17]: inactive

c1ccc(-c2cnc(SCCN3CCOCC3)n2CC2CCCO2)cc1 (stereo not given)
outcome [1]: inactive | outcome [2]: inactive | outcome [3]: inactive | outcome [4]: inactive | outcome [5]: inactive | outcome [6]: inactive | outcome [7]: inactive | outcome [8]: inactive | outcome [9]: inactive | outcome [10]: inactive | outcome [11]: inactive | outcome [12]: inactive | outcome [13]: inactive | outcome [14]: inactive | outcome [15]: inactive | outcome [16]: inactive | outcome [17]: inactive

CCN1CCN(Cc2nc3c(c(=O)[nH]c(=O)n3C)n2Cc2ccccc2Cl)CC1
outcome [1]: inactive | outcome [2]: inactive | outcome [3]: inactive | potentiation [4]: 12% (active) | outcome [5]: inactive | outcome [6]: inactive | outcome [7]: inactive | outcome [8]: inactive | outcome [9]: inactive | outcome [10]: inactive | outcome [11]: inactive | outcome [12]: inactive | outcome [13]: inactive | outcome [14]: inactive | potentiation [15]: 19% (active) | outcome [16]: inactive | outcome [17]: inactive

Cc1cc(C)nc(Nc2nc(=O)c3ccccc3s2)n1
outcome [1]: inactive | outcome [2]: inactive | potentiation [3]: 10% (active) | potentiation [4]: 82% (active) | outcome [5]: inactive | outcome [6]: inactive | outcome [7]: inactive | outcome [8]: inactive | outcome [9]: inactive | outcome [10]: inactive | outcome [11]: inactive | outcome [12]: inactive | outcome [13]: inactive | outcome [14]: inactive | potentiation [15]: 81.3% (active) | outcome [16]: inactive | outcome [17]: inactive

O=C(c1ccc([N+](=O)[O-])s1)N1CCCc2ccccc21
outcome [1]: inactive | outcome [2]: inactive | outcome [3]: inactive | outcome [4]: inactive | outcome [5]: inactive | outcome [6]: inactive | outcome [7]: inactive | outcome [8]: inactive | outcome [9]: inactive | outcome [10]: inactive | outcome [11]: inactive | outcome [12]: inactive | outcome [13]: inactive | outcome [14]: inactive | outcome [15]: inactive | outcome [16]: inactive | outcome [17]: inactive

CNC(=S)NNC(=O)c1cccn(Cc2cccc(C(F)(F)F)c2)c1=O
outcome [1]: inactive | outcome [2]: inactive | outcome [3]: inactive | potentiation [4]: 14% (active) | outcome [5]: inactive | outcome [6]: inactive | outcome [7]: inactive | outcome [8]: inactive | outcome [9]: inactive | outcome [10]: inactive | outcome [11]: inactive | outcome [12]: inactive | outcome [13]: inactive | outcome [14]: inactive | outcome [15]: inactive | outcome [16]: inactive | outcome [17]: inactive

c1ccc(Nc2ncnc3sc4c(c23)CCC4)cc1
outcome [1]: inactive | outcome [2]: inactive | outcome [3]: inactive | outcome [4]: inactive | outcome [5]: inactive | outcome [6]: inactive | outcome [7]: inactive | outcome [8]: inactive | outcome [9]: inactive | outcome [10]: inactive | activation [11]: 30% (active) | outcome [12]: inactive | outcome [13]: inactive | outcome [14]: inactive | outcome [15]: inactive | outcome [16]: inactive | outcome [17]: inactive

C=CCOc1ccc(Br)cc1/C=N/O
outcome [1]: inactive | outcome [2]: inactive | outcome [3]: inactive | outcome [4]: inactive | outcome [5]: inactive | outcome [6]: inactive | outcome [7]: inactive | outcome [8]: inactive | outcome [9]: inactive | outcome [10]: inactive | outcome [11]: inactive | outcome [12]: inactive | outcome [13]: inactive | outcome [14]: inactive | outcome [15]: inactive | outcome [16]: inactive | outcome [17]: inactive

CCOc1ccc2nc(N3CCCC(C(=O)NCC4CCCO4)C3)sc2c1 (stereo not given)
outcome [1]: inactive | outcome [2]: inactive | outcome [3]: inactive | outcome [4]: inactive | outcome [5]: inactive | outcome [6]: inactive | outcome [7]: inactive | outcome [8]: inactive | outcome [9]: inactive | outcome [10]: inactive | outcome [11]: inactive | outcome [12]: inactive | outcome [13]: inactive | outcome [14]: inactive | outcome [15]: inactive | outcome [16]: inactive | outcome [17]: inactive

Cc1cc(C(C)(C)C)cc(S(=O)(=O)Nc2cccc(C(=O)O)c2)c1C
outcome [1]: inactive | outcome [2]: inactive | outcome [3]: inactive | potentiation [4]: 9% (active) | outcome [5]: inactive | outcome [6]: inactive | outcome [7]: inactive | outcome [8]: inactive | outcome [9]: inactive | outcome [10]: inactive | outcome [11]: inactive | outcome [12]: inactive | outcome [13]: inactive | outcome [14]: inactive | potentiation [15]: 19% (active) | outcome [16]: inactive | outcome [17]: inactive
